# In all, about 360,000 compounds went through this assay and about 3,100 (0.86%) were called active. The sample holds actives, similar compounds and a random draw of the others, so the mix is not that of the screen.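 How the source made its calls: active means inhibition or corrected inhibition above about 18%, plus a signal ratio from 0.5 to 1.5 (limit read from the data, passing the limit was not always enough); inactive means the rest.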
# Target: Neuropilin-1 (Homo sapiens) (UniProt O14786)
# Assay: modulators of CendR peptide binding to NRP-1, primary screen, biochemical, fluorescence polarization, uHTS (AID 602438)
# Conditions: FAM-RPARPAR peptide binding to NRP-1, fluorescence polarization; at 25 µM; active compounds read high
# Chain of Neuropilin-1 (Homo sapiens) (O14786 whole entry, looked up): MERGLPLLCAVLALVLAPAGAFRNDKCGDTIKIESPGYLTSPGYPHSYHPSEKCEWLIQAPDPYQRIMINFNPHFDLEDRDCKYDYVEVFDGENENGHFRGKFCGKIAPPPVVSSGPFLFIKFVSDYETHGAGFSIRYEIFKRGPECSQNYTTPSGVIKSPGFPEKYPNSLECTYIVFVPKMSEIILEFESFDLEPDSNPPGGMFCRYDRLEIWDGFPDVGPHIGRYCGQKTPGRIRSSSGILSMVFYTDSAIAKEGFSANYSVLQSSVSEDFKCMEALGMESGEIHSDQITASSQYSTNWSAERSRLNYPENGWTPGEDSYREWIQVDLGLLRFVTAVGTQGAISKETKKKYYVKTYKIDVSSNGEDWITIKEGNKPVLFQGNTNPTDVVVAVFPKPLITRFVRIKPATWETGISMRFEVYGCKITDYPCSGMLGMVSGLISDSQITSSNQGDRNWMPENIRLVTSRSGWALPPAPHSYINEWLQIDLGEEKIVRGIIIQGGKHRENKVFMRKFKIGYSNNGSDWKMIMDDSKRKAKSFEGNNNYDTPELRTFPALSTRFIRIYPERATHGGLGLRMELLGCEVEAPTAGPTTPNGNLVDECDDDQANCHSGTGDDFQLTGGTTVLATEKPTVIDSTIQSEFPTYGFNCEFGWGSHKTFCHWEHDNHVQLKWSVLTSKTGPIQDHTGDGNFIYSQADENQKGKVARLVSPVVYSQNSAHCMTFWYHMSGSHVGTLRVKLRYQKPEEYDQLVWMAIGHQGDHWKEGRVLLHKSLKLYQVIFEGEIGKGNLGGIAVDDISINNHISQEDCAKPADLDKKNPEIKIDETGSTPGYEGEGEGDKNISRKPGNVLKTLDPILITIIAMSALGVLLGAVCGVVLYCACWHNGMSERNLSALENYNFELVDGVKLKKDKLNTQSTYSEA
row,Structure (SMILES),inhibition
1,CCC(=NCCc1ccccc1)c1c(O)n(C2CCCCC2)c(=O)[nH]c1=O,24% (active)
2,COC(=O)C1=C(c2cccc(OCc3ccccc3)c2)C[C@@H]2CC[C@H]1N2C(=O)NNCc1ccccc1,8.8% (inactive)
3,COc1ccccc1C1=NCc2nnc(CSC)n2-c2ccc(Cl)cc21,10.2% (inactive)
4,COC(=O)C1=C(c2ccc(C(C)=O)cc2)C[C@@H]2CC[C@H]1N2C(=O)NCCNC(C)=O,34.8% (active)
5,COC(=O)C1=C(c2ccccc2)C[C@@H]2CC[C@H]1N2C(=O)N1CCCCC1,32.5% (active)
6,CC(C)c1ccc(OCC(=O)N2CCN(C)CC2)c(Br)c1,13.4% (inactive)
7,CCN1c2nc3c(C)cccn3c(=O)c2CC2(C(=O)N(C)C(=O)N(C)C2=O)C1C (stereo not given),10.7% (inactive)
8,CC(C)c1ccc(OCC(=O)N2CCCN(C)CC2)cc1,28.1% (active)
9,NCCc1c[nH]c2ccc(O)cc12,10.4% (inactive)
10,CN(C)P(=S)(Nc1ccccc1)C(Cl)(Cl)Cl (stereo not given),7.8% (inactive)
11,O=c1[nH]c2ccccc2n1C1CCN(C(c2ccccc2)c2nnnn2Cc2ccccc2)CC1 (stereo not given),11.2% (inactive)
12,Cc1ccc(OC(=O)N(C)C[C@@H]2OCc3cnnn3CCCC(=O)N([C@H](C)CO)C[C@@H]2C)cc1,9.5% (inactive)
13,O=c1[nH]c2ccccc2n1C1CCN(C(c2ccnc3ccccc23)c2nnnn2Cc2ccccc2)CC1 (stereo not given),6.4% (inactive)
14,CCOC(=O)[C@]12Cc3ccccc3[C@H]1N(C1CCCCC1)C(=O)c1cc(OC)ccc12,2.7% (inactive)
15,COC(=O)[C@@H]1C(OC(=O)c2ccccc2)CC2CCC1N2C (stereo not given in full),-1.6% (inactive)
16,COC(=O)C1=C(c2ccc3ccccc3c2)C[C@@H]2CC[C@H]1N2C(=O)NCCO,-3.3% (inactive)
17,CN1CCN(C(=O)COc2ccc(C(C)(C)C)cc2Br)CC1,10% (inactive)
18,COC(=O)C1=C(c2ccccc2)C[C@@H]2CC[C@H]1N2C(=O)NCc1ccco1,-16.6% (inactive)
19,CCCCCn1c(=O)c(C(=O)Nc2c(C)n(C)n(-c3ccccc3)c2=O)c(O)c2ccccc21,3.5% (inactive)
20,Cc1ccc(S(=O)(=O)N(C)c2ccc(C(=O)NCC3(N(C)C)CCCCC3)cc2)cc1,-2% (inactive)
21,Cc1ccc(Cn2nnnc2CN2CCC(n3nnc4ccccc43)CC2)cc1,25.7% (active)
22,CCCCCCN=C(CC)c1c(O)n(CCCC)c(=O)[nH]c1=O,-5.7% (inactive)
23,CCC(C)(O)C(=O)OC1C(=O)OC2CC3C(C)=CC(=O)C(O)C3(C)C3C4(O)OCC23C1C(C)C4O (stereo not given),9.9% (inactive)
24,CC(=O)c1c(O)n(C2CCCCCC2)c(=O)[nH]c1=O,-12.9% (inactive)
25,COC(=O)C1=C(c2cc3ccccc3s2)C[C@@H]2CC[C@H]1N2C(=O)NCCO,-10.5% (inactive)

# From PubChem BioAssay AID602438 (Sanford-Burnham Center for Chemical Genomics, 2012)
